Reference: PubChem BioAssay (NCI)
Compounds without any hit were thinned out: in the full panel of roughly 79,000, 15% have a hit. Active and inactive are the calls of the source. Cut-off read from the data, not from the text of the source: active = growth inhibition above about 70%; inactive = the rest.

Tests used:
[1] = NCI Yeast Anticancer Drug Screen. Data for the rad50 strain (AID 155);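 note: 0% = growth of vehicle-only cultures of the same strain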; conditions: S. cerevisiae rad50 strain growth inhibition; at 50.0 µM; hits give high values
Outline: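 Readout: growth inhibition relative to vehicle-treated cultures. Compound exposure was carried out in a genetically defined yeast strain deficient in DNA damage repair.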

[2] = NCI Yeast Anticancer Drug Screen. Data for the mec2-1 strain (AID 157); conditions: S. cerevisiae mec2-1 strain, at 50.0 µM, hits give high values
Outline: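 Yeast mec2-1 mutant treated with compound. Readout: growth inhibition vs vehicle controls.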

[3] = NCI Yeast Anticancer Drug Screen. Data for the sgs1 mgt1 strain (AID 161);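 note: 0% = growth of cultures given vehicle only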; conditions: S. cerevisiae sgs1 mgt1 strain, at 50.0 µM, hits give high values
Outline: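 Test agents were incubated with a DNA-repair-mutant yeast strain. Growth was then read and compared against vehicle-treated controls.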

[4] = NCI Yeast Anticancer Drug Screen. Data for the cln2 rad14 strain (AID 165);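 note: 0% = growth equal to vehicle treated cultures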; conditions: S. cerevisiae cln2 rad14 strain, at 50.0 µM, hits give high values
Outline: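 cln2 rad14 yeast strain; compound exposure; growth inhibition read vs vehicle controls.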

[5] = NCI Yeast Anticancer Drug Screen. Data for the bub3 strain (AID 167); conditions: S. cerevisiae bub3 mutant strain, at 50.0 µM, hits give high values
Outline: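 Readout: yeast growth inhibition, expressed relative to vehicle-only wells. The test organism is a mutant strain from a panel with lesions in DNA repair or checkpoint genes.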

[6] = NCI Yeast Anticancer Drug Screen. Data for the mlh1 rad18 strain (AID 175); conditions: S. cerevisiae mlh1 rad18 strain growth inhibition; at 50.0 µM; hits give high values
Outline: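 Yeast w/ defined DNA-repair lesions; compound exposure; growth vs vehicle controls → % inhibition.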

Measured: growth inhibition

CNC(=S)N(C1CCCCC1)C1CCCCC1
inactive: [1] 26% | [2] -13.4% | [3] -2.2% | [4] -15% | [5] -10.1% | [6] 37%

CC1=Nc2ccc(C)cc2N=C(C)C1
inactive: [1] 11.4% | [2] 4.1% | [3] 7.2% | [4] -29.4% | [5] 22.4% | [6] -1.6%

O=C(c1c(F)c(F)c(F)c(F)c1F)n1c(=O)[nH]c2ccccc21
inactive: [1] -18.2% | [2] 13.2% | [3] -10.2% | [4] -12.1% | [5] 23.3% | [6] -27.4%

COC(=O)C1=C(CO)C2C=CC1C2 (centres undefined)
inactive: [1] 3.25% | [2] 26.1% | [3] -1.1% | [4] 6.55% | [5] 6.15% | [6] 6.7%

CCCC1CCCC12CCc1ccccc1C2=O (centres undefined)
inactive: [1] 15.3% | [2] -6.15% | [3] -11.1% | [4] 10.1% | [5] -5.8% | [6] 1.15%

COc1ccc(C(=O)CC2=Nc3nnc(CCCCCCCc4nnc5n4C(=O)C(CC(=O)c4ccc(OC)cc4)=N5)n3C2=O)cc1
inactive: [1] -5.95% | [2] -1.9% | [3] -16.4% | [4] 18.9% | [5] 0.1% | [6] -24.1%

O=C(Nc1nc2ccsc2s1)c1ccccc1
inactive: [1] -15.8% | [2] -3% | [3] -4% | [4] -34.9% | [5] -8% | [6] -10.8%

O=C1CCCCCCCC(=O)Nc2ccc3nc4ccccc4c(c3c2)SCCCCCCCCCCCCSc2c3ccccc3nc3ccc(cc23)N1
inactive: [1] -9.85% | [2] -6.5% | [3] -20.9% | [4] -9.15% | [5] -3.2% | [6] -10.3%

N/N=C1\C(Cl)=C(Cl)c2ccccc21
inactive: [1] 6.65% | [2] -6.35% | [3] 10.2% | [4] -11.8% | [5] 2.95% | [6] 8.3%

COc1ccc(/C=C/C(=O)CC(=O)/C=C/c2ccc(OC)cc2)cc1
inactive: [1] 23.1% | [2] 35% | [3] 7.65% | [4] 0.6% | [5] -2.75% | [6] 10.8%

Cc1ccc(N=CC=C2C=CN(O)C=C2)nc1
inactive: [1] -8% | [2] -10.9% | [3] -0.85% | [4] -19.2% | [5] -19.1% | [6] -10.5%

O=C(O)c1ccc2c([N+](=O)[O-])cccc2n1
inactive: [1] 33.5% | [2] 19.2% | [3] 14.3% | [4] -44% | [5] 1.15% | [6] 19.9%

COC(=O)[C@@H]1CCC(/C(C#N)=C2/CC[C@@H](C(=O)OC)N2)=N1
inactive: [1] 8.45% | [2] 12.6% | [3] 1.2% | [4] -5.1% | [5] 13.2% | [6] 11.1%

COC(=O)c1c(C(=O)OC)c(C(c2ccccc2)c2ccccc2)n(-c2ccccc2)c1Cl
inactive: [1] -17.6% | [2] -21.1% | [3] 0.6% | [4] 0.65% | [5] -18.3% | [6] 1.2%

CCS(=O)CCC(N)C(=O)O (centres undefined)
inactive: [1] -9.7% | [2] -20.1% | [3] 1.65% | [4] -19.6% | [5] 5.7% | [6] -3.6%

CCOC(C)=C(C#N)C#N
inactive: [1] 8.9% | [2] -9.4% | [3] 8.95% | [4] -7.85% | [5] -10.2% | [6] 4.9%

Cc1cccc2c(CC(N)C(=O)O)c[nH]c12 (centres undefined)
inactive: [1] 3.25% | [2] -19.9% | [3] -18.9% | [4] -23.4% | [5] -16.6% | [6] -3.35%

c1ccc2c(c1)C1C3c4ccccc4C1C1C2C31
inactive: [1] 5.1% | [2] 12.1% | [3] -0.1% | [4] 2.6% | [5] 3.5% | [6] -2.8%

CC[Si](/C=C(/C)C(C)(C)C)(CC)CC
inactive: [1] 0.9% | [2] -21.9% | [3] -7.05% | [4] -34.1% | [5] -8.05% | [6] -5.1%

N#Cc1c(C#N)c(-c2ccco2)n(/N=C/c2ccco2)c1N
inactive: [1] 4.55% | [2] 0.6% | [3] -34.5% | [4] -6.75% | [5] -25.8% | [6] -37.4%

O=C1c2ccccc2OC(Cl)(c2ccccc2)C1Cl (centres undefined)
inactive: [1] -15.1% | [2] -2.4% | [3] -7.5% | [4] -21.8% | [5] 22.7% | [6] 2%

CC1(C)OC(=O)CC1CCN (centres undefined)
inactive: [1] -0.75% | [2] -13.5% | [3] -7.05% | [4] -30.9% | [5] 14.9% | [6] 13.2%

COc1cc(-c2cc(=O)c3c(O)c(OC)c(OC)c(OC)c3o2)ccc1O
inactive: [1] 23.4% | [2] 10.2% | [3] -14.8% | [4] 28.4% | [5] 13.1% | [6] 14.9%

COc1ccc(CC2COC(=O)[C@@H]2Cc2ccc(O)cc2)cc1OC (some centres undefined)
inactive: [1] -32.9% | [2] -43.5% | [3] -14.1% | [4] -2.85% | [5] 4% | [6] -7.55%

COc1ccc(C=O)c(Br)c1O
inactive: [1] -0.65% | [2] -6.85% | [3] -14.2% | [4] 22.4% | [5] -12.3% | [6] -16.9%

CC1=CNNc2ccccc21
inactive: [1] -2.6% | [2] 1.45% | [3] -4.6% | [4] 8% | [5] -14.4% | [6] 5.1%

O=C(NC(=O)c1ccccc1Cl)Nc1ccc(C(O)(C(F)(F)F)C(F)(F)F)cc1
inactive: [1] 53.8% | [2] 53.5% | [3] 58.4% | [4] 68.7% | [5] 34.3% | [6] 61.5%

[Cl][Pt+2][Cl].[NH-]CC(C[NH-])(Cc1ccccc1)Cc1ccccc1
inactive: [1] -0.55% | [2] -13.9% | [3] -2.2% | [4] 15.1% | [5] -18.2% | [6] -38.6%

C1=N/C=C\C=C/c2ccc[n+](CCCCC[n+]3ccccc3-c3ccccn3)c21
active: [1] 81.5% | [3] 86.8% | [6] 75.2%
inactive: [2] 63.5% | [4] 63.1% | [5] 36.7%

CCCCOC(=S)Nc1ccc(S(=O)(=O)c2ccc(NC(=S)OCCCC)cc2)cc1
inactive: [1] 23.4% | [2] 0.15% | [3] 13.4% | [4] 9.35% | [5] -4.9% | [6] -9.65%

O=C(Nc1cccc([N+](=O)[O-])c1)c1ccc(Cl)cc1
inactive: [1] -5.95% | [2] -10.8% | [3] 8% | [4] -49.5% | [5] -9.5% | [6] -3.95%

COc1ccc(C=Nc2c(N)[nH]c(=S)[nH]c2=O)cc1
inactive: [1] -15% | [2] -12.8% | [3] -4.15% | [4] 0.7% | [5] -27.8% | [6] -51.7%

O=C1NC(=S)S/C1=C\c1ccc2c(c1)OCO2
inactive: [1] -22.1% | [2] -21.3% | [3] -4.8% | [4] -2% | [5] -8.05% | [6] -7.55%

O=[N+]([O-])C1CC(O)C(O)CC1c1ccc2c(c1)OCO2 (centres undefined)
inactive: [1] 11.1% | [2] 7.25% | [3] 1.7% | [4] 3.05% | [5] 1.95% | [6] 3.7%

Fc1cc(F)c2c(c1)Nc1cc(F)cc(F)c1S2
inactive: [1] 27.5% | [2] 21.6% | [3] 4.75% | [4] -13.6% | [5] 22.9% | [6] 12.7%

N#CCC(=O)N/N=C\C(O)C(O)C(O)C(O)CO (centres undefined)
inactive: [1] 0.1% | [2] 2.6% | [3] -10.8% | [4] -1.45% | [5] 4.5% | [6] 11.1%

Cc1nn(C)c(=O)c2nn(-c3ccccc3)c(C)c12
inactive: [1] 19.6% | [2] 3.4% | [3] 14.8% | [4] 14.3% | [5] 20.8% | [6] 1.25%

COc1ccccc1OCc1nnc(SCC(=O)O)n1-c1ccccc1
inactive: [1] 3.75% | [2] 3.4% | [3] 2.45% | [4] 11.6% | [5] 8.4% | [6] 27.9%

O=C(Nc1cc2c(cc1[N+](=O)[O-])-c1c(F)cccc1C2)C(F)(F)F
inactive: [1] 9.8% | [2] 1.4% | [3] 8.25% | [4] -14.2% | [5] 4.9% | [6] 2.15%

O=C(/C=C/c1ccccc1)NCC(O)CO (centres undefined)
inactive: [1] 7.1% | [2] -2.95% | [3] -3.65% | [4] -0.3% | [5] 0.5% | [6] 11.7%

Cn1cc(Cc2ccc(-c3ccccc3)cc2)c(=O)c(Cc2ccc(-c3ccccc3)cc2)c1
inactive: [1] 30.6% | [2] 6.75% | [3] -2.9% | [4] 12.5% | [5] 3.9% | [6] 27.8%

CCOc1c(N=Nc2ccccc2OC)c(-c2ccccc2)nn1C(=S)S
inactive: [1] 33.4% | [2] 42% | [3] 24.8% | [4] 5.75% | [5] 66.7% | [6] 18.9%

O=C1c2ccccc2C2NCCCN12 (centres undefined)
inactive: [1] -2.55% | [2] -12.3% | [3] -0.4% | [4] -5.65% | [5] -3.55% | [6] 0.9%

CN(C)c1cccc([N+](=O)[O-])c1
inactive: [1] -54.5% | [2] -11% | [3] -44.6% | [4] -32.5% | [5] -35.4% | [6] -48.8%
